“And” between values parts separate entries of the source, which are not always exact repeats. Equal values may be shown once. Among all 69,000 compounds or so, about 2,600 (3.8%) were called active. Rule as the data show it: active = activity change below about -70% (passing the limit was not always enough); inconclusive = no clear call, values can overlap the other calls. This excerpt belongs to a sample that is enriched for actives. Some compounds were tested as several samples or in several runs, with calls that do not always agree.
Assay: T. gondii growth inhibition with IFN-gamma, primary screen, cell-based (AID 1259416);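 also: host cells are HeLa cells infected with Toxoplasma gondii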
Details: Toxoplasma gondii growth in IFN-gamma-treated host cells; stronger effect = lower value; concentration not given here

Row | SMILES | activity change, negative = inhibition
1 | CN(Cc1ccoc1)c1nc(-c2cccnc2)nc2c1cnn2C | -58.5% (inactive)
2 | COc1ccc2cc(-c3ccccc3NC(=O)CN)ccc2c1 | 70.1% (inactive)
3 | CC(C)CN1CC[C@H]2[C@H](CC1)S(=O)(=O)CCN2C(=O)c1ccccc1 | 3.93% (inactive)
4 | Cc1ccc(Nc2nc(-c3nnc(-c4cccc(C)c4)o3)nc3ccccc23)cc1 | 96.2% (inactive)
5 | CCS(=O)(=O)N1CC2(CN(C(=O)c3ccc(F)cc3)[C@@H](CO)c3c2c2ccc(OC)cc2n3C)C1 | 62.5% (inactive)
6 | C/C=C/c1ccccc1[C@@H]1[C@@H](CO)N(C(=O)CN2CCOCC2)[C@H]1C#N | 18.7% (inactive)
7 | O=C(/C=C/c1ccc(CN(CCO)CCc2c[nH]c3ccccc23)cc1)NO | -85.7% (active)
8 | CC1CCN(c2cncnc2-n2cc(NC(=O)CC3CCCCC3)cn2)CC1 | -88.5% (active)
9 | O=C1c2cc(OCCN3CCCCC3)ccc2-c2ccc(OCCN3CCCCC3)cc21 | -90% (active)
10 | CCc1c2c(nc3ccc(O)cc13)-c1cc3c(c(=O)n1C2)COC(=O)[C@]3(O)CC | -86.3% (active)
11 | C=CCC1(O)C(C)C(c2ccccc2)N(C)C(c2ccccc2)C1C (centres undefined) | -91.3% (active)
12 | CC(C)C(=O)NS(=O)(=O)c1ccc(NC(=O)c2ccccc2)cc1 | 5.8% (inactive)
13 | c1ccc2ncc(-c3ccncn3)cc2c1 | 1.85% (inactive)
14 | S=C(NCCCc1cnc[nH]1)NCCCN(Cc1ccc(Cl)c(Cl)c1)c1ccc(Br)cn1 | -78.1% (active)
15 | COc1cccc(-n2c(=O)c(C(=O)Nc3ccccc3F)c(O)c3cccnc32)c1 | 40% (inactive)
16 | CC1CCCN(C(=O)CCNc2c(-c3ccc(F)cc3)nc3cnccn23)C1 (centres undefined) | 229% (inactive)
17 | C[C@@H]1CN([C@H](C)CO)C(=O)c2cccc(NC(=O)NC3CCCCC3)c2O[C@H]1CN(C)Cc1ccc(C(F)(F)F)cc1 | -74.3% (active)
18 | CCc1nnc(CN(CC)C(=O)c2cccc(-c3ccc(C)o3)c2)o1 | 0.889% (inactive)
19 | Cc1cc(C)cc(NC(=O)CN2C(=O)CCc3cc(S(=O)(=O)N4CCOCC4)ccc32)c1 | 24.4% (inactive)
20 | COc1cccc(-c2nc(C)c(-c3ccc(SCc4ccccc4)nn3)s2)c1 | -15.2% (inactive)

Row | SMILES | activity change, negative = inhibition
21 | Cc1ncc(C(=O)NCCCn2ccc3ccccc32)c(C)n1 | 2.92% (inactive)
22 | COCC1c2nnn(CC3CC3)c2CCN1C(=O)N(C)C (centres undefined) | -2.44% (inactive)
23 | CC(=O)N1CCC(C(=O)NCc2ccccc2)(N(C(=O)c2ccc(C)cc2)c2ccc(F)c(F)c2)CC1 | -32.1% (inactive)
24 | C[C@@H]1CCCCO[C@H](CN(C)Cc2ccc3c(c2)OCO3)[C@H](C)CN([C@@H](C)CO)C(=O)c2cc(NS(=O)(=O)c3cn(C)cn3)ccc2O1 | 11.5% (inactive)
25 | COc1cccc(NC(=O)N2CCC3(CC2)CC(=O)c2ccccc2O3)c1 | -5.86% (inactive)
26 | CN1CCN(c2ccc3nc(-c4c(N)c5c(F)cccc5[nH]c4=O)[nH]c3c2)CC1 | -66.4% (inactive) and -77.3% (active)
27 | O=C(Nc1ccc(C(F)(F)F)cn1)Nc1ccc(-c2ccccc2)s1 | -27.9% (inactive)
28 | Cc1nc(SCC(=O)Nc2cccc(C(F)(F)F)c2)oc1C | 21% (inactive)
29 | CSc1nn2c(C)cc(C)nc2c1C#N | 44.4% (inactive)
30 | CC(=O)N1CCCCN2[C@H](CO)[C@H](c3ccc(-c4ccccc4)cc3)[C@@H]2C1 | 12.2% (inactive)
31 | Cc1ccc(-c2cc(C(=O)Nc3ccc4c(c3)N(S(C)(=O)=O)CCC4)[nH]n2)cc1 | -78.5% (active)
32 | COc1cc(OC)c(Nc2nc(-c3nnc(-c4ccccc4)o3)nc3ccccc23)cc1Cl | 268% (inactive)
33 | O=C(O)CSc1nnc(-c2ccn[nH]2)n1-c1ccccc1Cl | 55.4% (inactive)
34 | Cc1cnc(CN(C)C(=O)C(C)(C)NC(=O)c2cccs2)[nH]1 | -13.9% (inactive)
35 | O=C(O)CCC(=O)N1CC2CCC(C1)N2C(=O)c1ccco1 | 61.2% (inactive)
36 | Cc1ccc(CC(=O)c2cccnc2)cc1 | 14% (inactive)
37 | CC(C)NC(=O)N1CC2(C1)[C@H](c1ccccc1)[C@H](CO)N2C(=O)C1CCOCC1 | -2.06% (inactive)
38 | c1ccc(N2CCC3(COCCN(c4ncccn4)C3)C2)nc1 (centres undefined) | -3.03% (inactive)
39 | CCN1CCO[C@H]2CN(S(=O)(=O)c3cccs3)CC[C@@H]2C1 | 1.58% (inactive)
40 | C[C@H]1CN([C@@H](C)CO)S(=O)(=O)c2ccc(C#CC3(O)CCCC3)cc2O[C@@H]1CN(C)C(=O)Nc1cccc(F)c1 | -69.9% (inactive)

Row | SMILES | activity change, negative = inhibition
41 | O=C(Cn1c(NCCCO)nc2ccccc21)c1ccccc1 | -22.3% (inactive)
42 | CCOC(=O)c1oc2ccc(S(=O)(=O)Nc3ccc4[nH]c(=O)[nH]c4c3)cc2c1C | 75.3% (inactive)
43 | CC1CCCCC12NC(=O)N(CC(=O)N1CCN(Cc3ccccn3)CC1)C2=O (centres undefined) | 13.9% (inactive)
44 | CC1CCN(c2ncnc3c2cnn3CC(=O)Nc2cc(F)cc(F)c2)CC1 | -68.2% (inactive)
45 | CCOCC1CN(Cc2ccc3c(c2)OCO3)Cc2cncn2C1 (centres undefined) | -0.275% (inactive)
46 | COc1cccc2[nH]c(C(=O)N3CCCC(c4cc(CN(C)C)n(C)n4)C3)cc12 (centres undefined) | 5.73% (inactive)
47 | Cc1cnn(Cc2nc(-c3ccc(NC(=O)c4ccsc4)cc3)oc2C)c1 | -40.9% (inactive)
48 | COc1ccc2c(c1)NC1(CCN(S(=O)(=O)c3c(C)nn(C)c3C)CC1)c1cccn1-2 | 1.37% (inactive)
49 | Cc1cccc2[nH]nc(-c3cc(NCCN(C)C)nc4[nH]ccc34)c12 | -0.259% (inactive)
50 | C=Cc1cccc(CN2CCC3(CCCN(C(=O)CCOC)C3)C2)c1 (centres undefined) | -2.67% (inactive)
51 | CC[C@]1(O)C[C@@H]2CN(CCc3c([nH]c4ccccc34)[C@@](C(=O)OC)(c3cc4c(cc3OC)N(C)[C@H]3[C@@](O)(C(=O)OC)[C@H](OC(C)=O)[C@]5(CC)C=CCN6CC[C@]43[C@@H]65)C2)C1 | -97.6% (active)
52 | Cc1nc(N2CCCC2)nc2c1CCN(C(=O)Nc1ccccc1F)CC2 | -2.86% (inactive)
53 | O=C(NCCc1csc(-c2ccccc2)n1)c1ccccc1F | 455% (inactive)
54 | CC(=O)N1CC2(CCN(C(=O)C3CCNCC3)CC2)CC1C(=O)O (centres undefined) | -40.5% (inactive)
55 | COc1ccc(Cl)cc1S(=O)(=O)N1CCC(c2nc(C(=O)N(C)C)c(C)o2)CC1 | -56% (inactive)
56 | CN1C(=O)CCc2cc(C(=O)NC3CCCC3)ccc21 | 9.57% (inactive)
57 | Cc1nn(-c2ccccc2)c(C)c1-c1ccnc(NCc2cnc3ccccn23)n1 | -82.8% (active)
58 | Cc1ccc(NC(=O)CC(=O)NCCc2cnc[nH]2)cc1Cl | 5.77% (inactive)
59 | CCC(NC(=O)CCNC(=O)c1ccccc1F)c1cccs1 (centres undefined) | 98.8% (inactive)
